LASV entry inh = blocks Lassa virus binding or cell entry; Lassa virus pseudotyped entry inhibition, cell-based qHTS; Potency, µM (top dose mostly 49.2 µM), most hits filed as inhibitors; actives 4.1% (n = 18,000); AID 720533
MARV entry inh = blocks Marburg virus binding or cell entry; AID 720532; Potency, µM (titrated, usually from 49.2 µM), most hits filed as inhibitors; actives 6.5% (n = 18,000); Marburg virus pseudotype entry/binding inhibition, cell-based
Each line names hits and unclear results; the compound was inactive in the other large screens; ! = not confirmed by another sample. Hits are enriched below; roughly 7.1% of the tested compounds scored in any of these assays. The call rests on the fitted dose curve; tested in HEK293 cells.

CCOc1ccc(C(=O)OCCN(CC)CC)cc1	none
CC=Cc1cc2ccccc2c2c(C(=O)OC)c(C(=O)OC)c(C(=O)OC(C)(C)C)n12	MARV entry inh inconclusive
CC1(C)CC(=O)C2=C(C1)O[C@@]1(CCCCN3C(=O)c4ccccc4C3=O)Cc3c(ccc4ccccc34)[C@H]2O1	none
CCC(=O)OC1CCC2C3CCc4cc(O)ccc4C3CC[C@]12C (stereo not given in full)	LASV entry inh 158µM, MARV entry inh 0.001µM
O=C1CCCC=C1C(O)CCOCc1ccccc1 (stereo not given)	none
Clc1ccc(COC(Cn2ccnc2)c2ccc(Cl)cc2Cl)cc1 (stereo not given)	LASV entry inh 35µM!, MARV entry inh inconclusive
COc1cccc2c1C1(CCCCC1)CC2NC(=O)C(F)(F)F (stereo not given)	none
CCOC(=O)C1=C(C)NC(C)=C(C(=O)OC)C1c1cccc(Cl)c1Cl (stereo not given)	none
CCN1C(=NCc2ccccc2)N[C@@H](CCc2ccccc2)[C@H](C(=O)OC)[C@H]1C	none
COC(=O)Nc1nc2ccc(C(=O)c3cccs3)cc2[nH]1	LASV entry inh inconclusive, MARV entry inh 1.1µM!
COc1cc([C@@H](NC(=O)C(F)(F)F)C2CCCCC=C2c2ccccc2)cc(OC)c1OC (stereo not given in full)	LASV entry inh inconclusive
O=C(Nc1ccc([N+](=O)[O-])cc1Cl)c1cc(Cl)ccc1O	LASV entry inh 1.1µM, MARV entry inh 5µM!
NCCCCCCNS(=O)(=O)c1ccc2c(Cl)cccc2c1	LASV entry inh 28µM, MARV entry inh 13µM
O=C(Nc1ccccc1)c1cc([N+](=O)[O-])ccc1Cl	MARV entry inh inconclusive
O[C@@H]1CO[C@@H](C=Cc2ccccc2)[C@H]1OCc1cccc(Br)c1	none (no result: LASV entry inh)
CCC(C)[C@H]1O[C@]2(C=C[C@@H]1C)C[C@@H]1C[C@@H](C/C=C(\C)[C@@H](O[C@H]3C[C@H](OC)[C@@H](O[C@H]4C[C@H](OC)[C@H](NC(C)=O)[C@H](C)O4)[C@H](C)O3)[C@@H](C)/C=C/C=C3\CO[C@@H]4[C@H](O)C(C)=C[C@@H](C(=O)O1)[C@]34O)O2 (stereo not given in full)	LASV entry inh 12.6µM, MARV entry inh 8.91µM
CNC(=O)c1ncccc1Nc1nc(Nc2cc3c(cc2OC)CCCN3C(=O)CN(C)C)nc2[nH]ccc12	LASV entry inh inconclusive, MARV entry inh 2.5µM
CCOC(=O)CN1C(=O)CC(C[C@@H](O)C2C[C@@H](C)C[C@H](C)C2=O)CC1=O (stereo not given in full)	none
CC(CCC(=O)OC[C@H]1O[C@H](C#Cc2ccccc2)C=C[C@H]1Oc1ccc(C)cc1)=NOC[C@@H](O)COCc1ccco1	none
C[C@H]1[C@H](N=[N+]=[N-])[C@H](O)CCO[C@@H]1c1ccccc1	none
C=CCN1[C@H](C)[C@@H](c2ccccc2)Oc2c(Cl)cccc2S1(=O)=O	none
CC(=O)OC[C@H]1O[C@@H](ON=C2C[C@@H](O)[C@@H](O)[C@@H]3[C@H]4C(=O)N(C5CCCCC5)C(=O)[C@@H]4CC[C@@H]23)[C@H](OC(C)=O)[C@@H](OC(C)=O)[C@H]1OC(C)=O	none
COC(=O)CC=C1c2ccc(F)cc2[C@@H](OC)[C@@H]1C	none (no result: LASV entry inh)
Fc1ccc(C(c2ccc(F)cc2)N2CCN(C/C=C/c3ccccc3)CC2)cc1	LASV entry inh 31.6µM!, MARV entry inh 2.51µM
CC(Oc1cc(-n2cnc3ccc(OCC4CCN(C)CC4)cc32)sc1C(N)=O)c1ccccc1C(F)(F)F (stereo not given)	MARV entry inh 1.4µM (no result: LASV entry inh)
CC(=O)OC1CCC23C(=O)OC45CCC(C6=CC(=O)OC6)C4(C)CCC2C5CCC3(O)C1 (stereo not given)	LASV entry inh 1.3µM, MARV entry inh 0.56µM
Cc1c(C(=O)NCCN2CCC(c3ccccc3)CC2)cnn1-c1nccc(-c2cccs2)n1	MARV entry inh 13µM
COc1cc2ncnc(Nc3ccc(Cl)cc3F)c2cc1OC	none
C=C=CCCN1C(=O)NC(c2ccccc2)C(C(=O)OC)=C1C (stereo not given)	none
Oc1ccc2c3c1O[C@H]1[C@H](O)CC[C@@]4(O)[C@@H](C2)N(CC2CC2)CC[C@]314	none
C(=C\c1ccccc1)/CN1CCN(CCOC(c2ccccc2)c2ccccc2)CC1	LASV entry inh 31.6µM, MARV entry inh 8.91µM
COC(=O)c1cc(CNC(=O)c2ccccn2)cc(NC(=O)c2ccccc2OC)c1	none
CN(C)CC/C=C1/c2ccccc2COc2ccc(CC(=O)O)cc21	none
Oc1ccc2c3c1O[C@H]1c4[nH]c5c(c4C[C@@]4(O)[C@@H](C2)N(CC2CC2)CC[C@]314)C[C@@]1(O)[C@H]2Cc3ccc(O)c4c3[C@@]1(CCN2CC1CC1)[C@H]5O4	none
O[C@@H](c1cc(C(F)(F)F)nc2c(C(F)(F)F)cccc12)[C@H]1CCCCN1	LASV entry inh 28µM, MARV entry inh 10µM
Oc1cc(-c2nc3ccccc3s2)cc2c1OCCN(Cc1cccn1-c1nccs1)C2	none
C=C(C)C(=O)c1ccc(OC)cc1	none
COC(C)(C)CCCC(C)C/C=C/C(C)=C/C(=O)OC(C)C (stereo not given)	LASV entry inh 14µM!
NCCc1c[nH]c2ccc(O)cc12	none
CC(=O)OC1CC(OC2C(O)CC(OC3C(O)CC(OC4CCC5(C)C(CCC6C5CC(O)C5(C)C(C7=CC(=O)OC7)CCC65O)C4)OC3C)OC2C)OC(C)C1OC1OC(CO)C(O)C(O)C1O (stereo not given)	LASV entry inh 0.32µM, MARV entry inh 0.28µM
COc1ccc2ccccc2c1CN1CCC2(CCC(CNC(=O)c3ccccc3)O2)CC1 (stereo not given)	MARV entry inh 13µM
C(=Cc1nc(-c2ccccc2)oc1Nc1ccc2ccccc2c1)c1ccccc1	none
CCn1c(-c2nonc2N)nc2c(C#CC(C)(C)O)ncc(OCC3CCNCC3)c21	MARV entry inh 1.77µM (no result: LASV entry inh)
CC(C)[C@@]1(NC(=O)[C@@H]2C[C@H]3c4cccc5[nH]cc(c45)C[C@@H]3N(C)C2)O[C@]2(O)[C@H]3CCCN3C(=O)[C@H](Cc3ccccc3)N2C1=O	MARV entry inh inconclusive
O=C(C=Cc1cccc([N+](=O)[O-])c1)c1ccccc1	none (no result: LASV entry inh)
Fc1ccc(-c2ncn(C3CCNCC3)c2-c2ccnc(Oc3ccc(Oc4ccccc4)cc3)n2)cc1	LASV entry inh inconclusive, MARV entry inh 8.9µM
COc1ccc(NC(=O)OCCN2CCN(Cc3ccccc3)CCC2=O)cc1	none
NCCc1cnc[nH]1	none
COC(=O)Nc1nc2ccc(C(=O)c3ccccc3)cc2[nH]1	MARV entry inh inconclusive
COc1ccc2c(c1)CO[C@H]([C@H](O)CO)[C@H]2C=Cc1ccccc1	none (no result: LASV entry inh)
OCCN1CCN(CC/C=C2/c3ccccc3Sc3ccc(Cl)cc32)CC1	MARV entry inh inconclusive
COc1cc(N2CCN(C(C)C)CC2)ccc1Nc1nc(Nc2cccc(F)c2C(=O)O)c2cc[nH]c2n1	none
C[C@@]12CCC(O)C[C@H]1CCC1C2CC[C@]2(C)C(=O)CCC12 (stereo not given in full)	none
CCn1c(-c2nonc2N)nc2c(C#CC(C)(C)O)nc(OCCNC)cc21	MARV entry inh 13µM (no result: LASV entry inh)
N#Cc1cccc(-c2nc(N3CCNCC3)c3ccccc3n2)c1	MARV entry inh 15.8µM
